Experimental data reported in PubChem BioAssay AID1159580 (chemical genetic matrix, 2015).
Several values for one entry are separate records, joined by “and”; a condition that tells them apart may be missing. Equal values may be shown once. About 2,000 (36%) of roughly 5,500 compounds were called active. Not shown: some 18% with an inconclusive outcome. No stated cut-off is given here; in the data, active means normalized growth mostly below about 0.91 (no sharp cut-off); inconclusive means no clear call, values can overlap the other calls; inactive means mostly above about 0.92. Some of the results follow.

Assay: chemical genetic growth profiling, strain panel (AID 1159580);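 further: tested at 20 µM; growth read once vehicle control cultures reached saturation at 30 °C; 1 = growth at the plate median or of vehicle wells; lower values mean less growth of the strain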
Settings: S. cerevisiae deletion strains, growth OD

Measured: normalized growth

CO[C@@]12[C@@H]3NC3CN1C1=C(C(=O)C(N)=C(C)C1=O)[C@@H]2COC(N)=O (some centres not stated)
active: locus YCL061C, strain MRC1, active compounds read low 0.919
inactive: locus YAL013W, strain DEP1, active compounds read low 0.997 | locus YAL021C, strain ccr4, active compounds read low 0.98 | locus YAL026C, strain drs2, active compounds read low 0.969 | locus YAL030W, strain snc1, active compounds read low 0.989 | locus YBL061C, strain skt5, active compounds read low 0.964 | locus YBR009C, strain hhf1, active compounds read low 1 | locus YBR021W, strain FUR4, active compounds read low 0.995 | locus YBR023C, strain chs3, active compounds read low 0.962 | locus YBR171W, strain sec66, active compounds read low 0.958 | locus YBR229C, strain ROT2, active compounds read low 1 | locus YBR231C, strain swc5, active compounds read low 0.954 | locus YBR279W, strain paf1, active compounds read low 0.978 | locus YCL011C, strain gbp2, active compounds read low 0.95 | locus YCL016C, strain dcc1, active compounds read low 1.01 | locus YCL029C, strain bik1, active compounds read low 0.971 | locus YCL069W, strain vba3, active compounds read low 0.984 | locus YCR088W, strain abp1, active compounds read low 0.971 | locus YDL005C, strain med2, active compounds read low 0.972 | locus YDL035C, strain GPR1, active compounds read low 1 | locus YDL040C, strain nat1, active compounds read low 0.973 | locus YDL074C, strain BRE1, active compounds read low 1.04 | locus YDL101C, strain DUN1, active compounds read low 1.01 | locus YDL134C, strain PPH21, active compounds read low 1.01 | locus YDL185W, strain tfp1, active compounds read low 0.972 | locus YDL192W, strain arf1, active compounds read low 0.974 | locus YDR001C, strain nth1, active compounds read low 0.954 | locus YDR069C, strain doa4, active compounds read low 0.926 | locus YDR101C, strain arx1, active compounds read low 1 | locus YDR137W, strain rgp1, active compounds read low 0.955 | locus YDR150W, strain NUM1, active compounds read low 0.987 | locus YDR159W, strain sac3, active compounds read low 0.998 | locus YDR162C, strain NBP2, active compounds read low 1.05 | locus YDR195W, strain ref2 0.879 | locus YDR297W, strain sur2, active compounds read low 0.966 | locus YDR318W, strain mcm21, active compounds read low 0.977 | locus YDR334W, strain swr1, active compounds read low 0.934 | locus YDR335W, strain msn5, active compounds read low 0.963 | locus YDR388W, active compounds read low 0.982 | locus YDR392W, strain spt3, active compounds read low 1.06 | locus YDR502C, strain sam2, active compounds read low 1.01 | locus YEL003W, strain gim4, active compounds read low 0.973 | locus YEL037C, strain rad23, active compounds read low 0.975 | locus YEL061C, strain CIN8 (second series), active compounds read low 0.95 | locus YEL061C, strain CIN8, active compounds read low 0.998 | locus YER015W, strain faa2, active compounds read low 1 | locus YER016W, strain bim1, active compounds read low 1.01 | locus YER110C, active compounds read low 0.968 | locus YER111C, strain swi4, active compounds read low 0.981 | locus YER155C, strain BEM2 (second series), active compounds read low 0.962 | locus YER155C, strain BEM2, active compounds read low 0.993 | locus YER167W, strain BCK2, active compounds read low 0.994 | locus YFR010W, strain ubp6, active compounds read low 0.927 | locus YGL078C, strain dbp3, active compounds read low 0.996 | locus YGL086W, strain mad1, active compounds read low 0.963 | locus YGL167C, strain pmr1, active compounds read low 0.94 | locus YGL173C, strain kem1, active compounds read low 0.981 | locus YGL227W, strain vid30, active compounds read low 0.974 | locus YGL240W, strain doc1, active compounds read low 0.966 | locus YGL248W, strain PDE1, active compounds read low 1 | locus YGL253W, strain hxk2, active compounds read low 0.988 | locus YGR078C, strain PAC10, active compounds read low 1.04 | locus YGR135W, strain pre9, active compounds read low 1.02 | locus YGR229C, strain SMI1, active compounds read low 1.02 | locus YGR252W, strain gcn5, active compounds read low 0.943 | locus YHR013C, strain ard1, active compounds read low 0.985 | locus YHR027C, strain rpn1, active compounds read low 0.978 | locus YHR030C, strain SLT2, active compounds read low 0.993 and 0.988 | locus YHR079C, strain IRE1 (second series), active compounds read low 0.994 | locus YHR079C, strain IRE1, active compounds read low 0.957 | locus YHR094C, strain hxt1, active compounds read low 0.975 | locus YHR129C, strain ARP1, active compounds read low 1 | locus YHR142W, strain chs7, active compounds read low 0.987 | locus YHR200W, strain rpn10, active compounds read low 0.971 | locus YIL066C, strain RNR3, active compounds read low 0.998 | locus YIL073C, strain SPO22, active compounds read low 0.914 | locus YIL125W, strain kgd1, active compounds read low 0.996 | locus YIR030C, strain dcg1, active compounds read low 0.991 | locus YJL092W, strain hpr5, active compounds read low 0.936 | locus YJL095W, strain BCK1 (second series), active compounds read low 0.967 | locus YJL095W, strain BCK1, active compounds read low 1.04 and 0.999 | locus YJL115W, strain asf1, active compounds read low 0.968 | locus YJL129C, strain trk1, active compounds read low 0.96 | locus YJL134W, strain LCB3, active compounds read low 1 | locus YJL154C, strain vps35, active compounds read low 0.958 | locus YJL164C, strain tpk1, active compounds read low 1.01 | locus YJL166W, strain qcr8, active compounds read low 0.932 | locus YJL168C, strain set2, active compounds read low 0.983 | locus YJL187C, strain SWE1 (second series), active compounds read low 1.01 | locus YJL187C, strain SWE1, active compounds read low 0.98 | locus YJR043C, strain POL32, active compounds read low 0.98 | locus YJR066W, strain TOR1, active compounds read low 0.941
